In all, about 220,000 compounds went through this assay and about 710 (0.32%) were called active. Only a selection was taken, and actives are over-represented in it overall. A number with no mark means an inactive call. Rule as the data show it: active = binding response below about 49% or above about 150%; inactive = in between.
Each compound was assayed against Guanine nucleotide-binding protein G(o) subunit alpha (Homo sapiens) (UniProt P09471) (assay: modulators of RGS4 binding to Galphao, primary screen, biochemical, multiplexed bead flow cytometry (AID 1415;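 also: fluorescent Galphao activated with aluminum fluoride binding bead-coupled RGS4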)). Settings: at 10 µM, actives lie on both sides.
Chain of Guanine nucleotide-binding protein G(o) subunit alpha (Homo sapiens) (P09471 whole entry, looked up): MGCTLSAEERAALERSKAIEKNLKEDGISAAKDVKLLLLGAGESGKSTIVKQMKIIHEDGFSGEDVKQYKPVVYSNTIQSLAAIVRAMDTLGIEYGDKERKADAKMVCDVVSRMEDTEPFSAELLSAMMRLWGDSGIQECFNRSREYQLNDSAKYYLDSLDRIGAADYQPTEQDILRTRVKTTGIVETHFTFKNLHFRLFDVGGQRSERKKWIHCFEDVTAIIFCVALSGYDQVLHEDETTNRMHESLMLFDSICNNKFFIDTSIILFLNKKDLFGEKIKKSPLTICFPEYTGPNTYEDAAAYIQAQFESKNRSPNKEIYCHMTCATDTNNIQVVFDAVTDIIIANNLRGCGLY
Work on `Cc1nnc(SCC(=O)N2c3ccccc3C(C)(c3ccc(Cl)cc3)CC2(C)C)s1` (configuration not stated) yielded a binding response (% of control) of 96.9%. For `CN(c1ccccc1)c1ccc(/C=c2\s/c(=C(/C#N)C(=O)C(C)(C)C)n(Cc3ccco3)c2=O)cc1`, the binding response (% of control) was 566% [activator] (active). In the case of `CCN(CC)CCOc1ccc2c(c1)C(=NNC(=O)c1ccccn1)c1cc(OCCN(CC)CC)ccc1-2`, the binding response (% of control) is reported as 172% [activator] (active). `CCOc1ccccc1NC(=O)c1cc(S(=O)(=O)N2CCC3(CC2)OCCO3)ccc1F` was tested, and the binding response (% of control) was -0.18% (active). `Cc1ccc(S(=O)(=O)N(C)CC(=O)N2CCc3ccccc32)cc1` showed a binding response (% of control) of 104%. `NC1=NC[C@@H](Cc2ccc(O)cc2)N1CC1CCCCC1` was tested, and the binding response (% of control) was 87.1%. `C#CCO[C@@H]1C[C@H](n2cnc3c(=O)[nH]c(NC(=O)C(C)C)nc32)O[C@@H]1CO` was tested, and the binding response (% of control) was 81.4%. For `Cc1ccc(-c2c[n+](=O)c3c(n2[O-])CCC3)cc1`, the binding response (% of control) was 101%. `Cc1ccc(Cn2ccc(NC(=O)c3cc(C(C)C)on3)n2)cc1` was tested, and the binding response (% of control) was 49% (active). `O=C(CN1CCCCCC1)N1c2ccccc2Sc2ccc(C(F)(F)F)cc21` was tested, and the binding response (% of control) was 89.3%. `Cc1ccc(NC(=O)Nc2cccc(C(F)(F)F)c2)nc1` showed a binding response (% of control) of 99.7%. With `NC(=O)[C@H]1CC2(CC(c3cccc(NC(=O)[C@H]4CCC(=O)N4)c3)=NO2)CN1C(=O)c1ccccc1C(=O)c1ccccc1` (some centres not stated) the binding response (% of control) was 101%. With `COCCCNC(=O)CN1CCN(Cc2ccccc2Cl)C1=O` the binding response (% of control) was 103%. In the case of `Cn1c(=O)c2c(n(Cc3ccccc3)c1=O)NC(=O)C2CC(=O)N1CCc2ccccc2C1` (configuration not stated), the binding response (% of control) is reported as 21.4% (active). `COc1ccccc1-n1cn[nH]c1=S` showed a binding response (% of control) of 98.6%. Work on `Cc1ccc(NC(=O)CNCc2ccccn2)cc1S(=O)(=O)N(C)C` yielded a binding response (% of control) of 97.3%. `Cc1cc(C)n(-c2ccc3nncn3n2)n1` showed a binding response (% of control) of 97.6%. In the case of `Cc1ccc(N2C(=O)C3CC3C2=O)cc1` (configuration not stated), the binding response (% of control) is reported as 100%. Compound `CCOC(=O)c1ccc(NC(=O)c2nc[nH]c2C(=O)NCc2ccccc2)cc1` has a binding response (% of control) of 103%. `OCCC1CN(Cc2ccc(Oc3ncccn3)cc2)CCN1CCc1ccccc1` (configuration not stated) gave a binding response (% of control) of 98.9%. In the case of `CCCC1C(c2ccccc2)C(C#N)(C#N)C2(C#N)CC1(N)NC2=O` (configuration not stated), the binding response (% of control) is reported as 162% [activator] (active). For `O=C(NC1CCCCC1)c1ccc(CNc2c(N3CCOCC3)c(=O)c2=O)cc1`, the binding response (% of control) was 102%. With `OCCC1CN(Cc2cccc(OC3CCCC3)c2)CCN1Cc1ccsc1` (configuration not stated) the binding response (% of control) was 100%. `Cc1cc(NC(=O)COc2ccc(Cl)cc2Cl)n(CCC#N)n1` was tested, and the binding response (% of control) was 94.6%. `Oc1ccc(N=Nc2nccs2)c(O)c1` was tested, and the binding response (% of control) was -21.6% (active). With `COc1cc(C2/C(=C(\O)c3ccc4c(c3)CC(C)O4)C(=O)C(=O)N2Cc2ccco2)ccc1O` (configuration not stated) the binding response (% of control) was 18.3% (active). `O=C(COC(=O)/C=C/c1ccc2c(c1)OCO2)NC1CCS(=O)(=O)C1` (configuration not stated) showed a binding response (% of control) of 104%. For `Nc1ccc(C(=O)OCC(=O)NC2CCCc3ccccc32)cc1[N+](=O)[O-]` (configuration not stated), the binding response (% of control) was 98.3%. `CSc1ccc(/C=C/C(=O)NC23CC4CC(CC(C4)C2)C3)cc1` was tested, and the binding response (% of control) was 99.9%. Compound `Cc1ccc(N(CC(O)CN2CCCC2)S(=O)(=O)c2ccccc2)cc1` (configuration not stated) has a binding response (% of control) of 101%. Compound `COc1ccc(/C(O)=C2\C(=O)C(=O)N(Cc3ccco3)C2c2ccc(OC)cc2OC)cc1` (configuration not stated) has a binding response (% of control) of 99.5%. `COCC(C)n1c(C)cc(C(=O)COc2ccc(C)nc2[N+](=O)[O-])c1C` (configuration not stated) was tested, and the binding response (% of control) was 99.8%. `COCCNC(=S)Nc1cc(S(=O)(=O)N2CCOCC2)ccc1N1CCCCC1` was tested, and the binding response (% of control) was 97.4%. Work on `C#CCOCCOCCOCCNc1nc(N2CCN(C(=O)[C@H](CCC(=O)O)n3cc(C(N)CO)nn3)CC2)nc(N2CCN(C(=O)[C@H](CCCCN)n3cc(C(N)[C@H](C)CC)nn3)CC2)n1` (some centres not stated) yielded a binding response (% of control) of 102%. `C=C(C)C(=O)Nc1cccc(C2=NOC3(C2)C[C@H](C(N)=O)N(C(=O)C(c2ccccc2)c2ccccc2)C3)c1` (some centres not stated) was tested, and the binding response (% of control) was 100%. For `Cc1ccc(S(=O)(=O)CC(=O)Nc2c(C)n(C)n(-c3ccccc3)c2=O)cc1`, the binding response (% of control) was 97.9%. With `CCc1c(C)nc2cc(-c3cccs3)[nH]n2c1=O` the binding response (% of control) was 93.5%. For `[O-][n+]1c2c(nn1-c1ccc(Cl)c(Cl)c1)-c1nonc1CC2`, the binding response (% of control) was 106%. In the case of `CCC(C)NC(=O)Cn1nc(C(F)(F)F)c2c1CCC2` (configuration not stated), the binding response (% of control) is reported as 101%. Work on `COc1c(O)cc2oc(-c3ccc(O)c(O)c3)cc(=O)c2c1O` yielded a binding response (% of control) of 90.8%. With `CCC(=O)Nc1nc(OC)cc(OC)n1` the binding response (% of control) was 102%. Work on `CC(NC(=O)C1CCC(CNc2c(N3CCOCC3)c(=O)c2=O)CC1)c1ccccc1` (configuration not stated) yielded a binding response (% of control) of 99.8%. In the case of `Cc1onc(-c2ccccc2)c1C(=O)N=C(N)c1ccc(Cl)cc1`, the binding response (% of control) is reported as 104%. In the case of `COc1ccc(C)cc1S(=O)(=O)N(CC(=O)Nc1cccc([N+](=O)[O-])c1)c1ccc(C)cc1`, the binding response (% of control) is reported as 87.7%. For `COc1ccc(CCNC(=O)C2CC3Cn4c(nc5cc(C)c(C)cc54)C3N2C)cc1` (configuration not stated), the binding response (% of control) was 103%. In the case of `COc1cc(C(=O)OCc2ccc([N+](=O)[O-])cc2)cc(OC)c1OC`, the binding response (% of control) is reported as 98.2%. Compound `Cc1nc(N)[nH]c(=O)c1Oc1cccc(C(F)(F)F)c1` has a binding response (% of control) of 99.6%. `O=C(NCc1ccc2c(c1)OCO2)C12CC3CC(CC(C3)C1)C2` was tested, and the binding response (% of control) was 98.9%. Work on `Cc1cc(NC(=O)OC(C)C)ccc1-c1ccc(NC(=O)OC(C)C)cc1C` yielded a binding response (% of control) of 96.1%. `C=CCc1cccc2cc(C(=O)NC3CCCC3)c(=O)oc12` gave a binding response (% of control) of 97.8%. For `COc1ccccc1C(=O)n1nc(-c2ccccc2)nc1N`, the binding response (% of control) was 98.8%. Compound `O=S(=O)(NC(=S)Nc1ccccc1)c1ccc(F)cc1` has a binding response (% of control) of 103%. Compound `COC(=O)c1c(C(=O)OC)c(-c2cccc(C)c2)n2c1CS(=O)C2` (configuration not stated) has a binding response (% of control) of 91.5%. `CC(OC(=O)c1ccc2ccccc2n1)C(=O)c1ccccc1` (configuration not stated) showed a binding response (% of control) of 103%. `Cc1c(S(=O)(=O)NCc2ccccc2)c(=O)n(C)c(=O)n1C` was tested, and the binding response (% of control) was 103%. `COC(=O)[C@H]1Cc2cnoc2C[C@]1(C)C(=O)O` gave a binding response (% of control) of 101%. Compound `Cn1ccc(NC(=O)Nc2ccc(Cl)cc2)n1` has a binding response (% of control) of 101%.

From PubChem BioAssay AID1415 (NMMLSC, 2008)
